The whole screen tested about 22,000 compounds, of which about 1,100 (5%) were called active. The list comes from a sample in which actives are over-represented; it also holds similar structures and randomly drawn compounds. Unmarked numbers belong to inactive results. Rule as the data show it: active = activity score above about 55%; inconclusive = no clear call, values can overlap the other calls; inactive = below that.

The experiment in a line: inhibitors of intracellular Trypanosoma cruzi, primary screen, cell-based, plate reader, single point, set 2 (AID 651903).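 Also: parasites and compound incubated about four days before reading; 0% = median of neutral control wells.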 The following applies: intracellular Trypanosoma cruzi in host cells, at 5.01 µM, stronger effect = higher value.
Consider `C[C@H]1CN([C@@H](C)CO)C(=O)Cc2cc(NC(=O)Nc3ccc(F)cc3)ccc2O[C@H]1CN(C)S(=O)(=O)c1ccccc1`, for which the activity score (inhibition) was 10.9%.
Take `Cc1ccc(S(=O)(=O)Nc2cccc3c2O[C@H](CN(C)CC2CCCCC2)[C@H](C)CN([C@H](C)CO)C3=O)cc1`: the activity score (inhibition) is 2.35%.
As to `Cc1ccc(S(=O)(=O)N(C)C[C@H]2Oc3ccc(NS(=O)(=O)c4ccccc4)cc3CC(=O)N([C@@H](C)CO)C[C@H]2C)cc1`, the activity score (inhibition) is 57.7% (active).
On to `CC(C)NC(=O)Nc1ccc2c(c1)C(=O)N([C@H](C)CO)C[C@H](C)[C@H](CN(C)C(=O)Nc1ccc(C(F)(F)F)cc1)OCCCC[C@@H](C)O2`, for which the activity score (inhibition) was 56.9% (active).
For `C[C@H](CO)N1C[C@H](C)[C@H](CN(C)Cc2ccc(-c3ccccc3)cc2)Oc2ccc(NC(=O)Nc3ccc(F)cc3)cc2CC1=O`, the activity score (inhibition) was 58.8% (active).
On to `C[C@H]1CN([C@@H](C)CO)C(=O)c2cc(NC(=O)c3ccncc3)ccc2O[C@H]1CN(C)Cc1ccc(C(=O)Nc2ccccc2N)cc1`, for which the activity score (inhibition) was 37.7%.
Regarding `COc1ccc(S(=O)(=O)N(C)C[C@H]2Oc3ccc(NS(=O)(=O)c4ccc(C)cc4)cc3CC(=O)N([C@@H](C)CO)C[C@@H]2C)cc1`, the activity score (inhibition) was -20.8%.
Regarding `C[C@H](CO)N1C[C@H](C)[C@H](CN(C)C(=O)Nc2ccc(C(F)(F)F)cc2)Oc2c(NC(=O)c3ccncc3)cccc2C1=O`, the activity score (inhibition) was 72.4% (active).
On to `Cc1cccc(CN(C)C[C@@H]2OCc3cn(nn3)CCCC(=O)N([C@@H](C)CO)C[C@H]2C)c1`, for which the activity score (inhibition) was -37.4%.
On to `C[C@@H]1CN([C@H](C)CO)C(=O)CCCn2cc(nn2)CO[C@H]1CN(C)S(C)(=O)=O`, for which the activity score (inhibition) is -20.6%.
`C[C@H]1CN([C@@H](C)CO)C(=O)c2cccc(NC(=O)c3ccc(-c4nccs4)cc3)c2O[C@H]1CN(C)Cc1ccc(C(=O)O)cc1`: the activity score (inhibition) is -0.442%.
In the case of `COc1ccc(S(=O)(=O)N(C)C[C@H]2Oc3ccc(NS(=O)(=O)c4c(C)noc4C)cc3CC(=O)N([C@@H](C)CO)C[C@H]2C)cc1`, the activity score (inhibition) was -2.67%.
On to `C[C@@H]1CN([C@@H](C)CO)C(=O)c2cccc(NC(=O)Nc3ccc4c(c3)OCO4)c2O[C@H]1CN(C)C(=O)Nc1cccc2ccccc12`, for which the activity score (inhibition) was -8.82%.
With `C[C@H]1CN([C@@H](C)CO)C(=O)c2cccc(NC(=O)CCCCCC(=O)Nc3ccccc3N)c2O[C@H]1CN(C)C(=O)Nc1ccccc1`, the activity score (inhibition) was -8.85%.
For the molecule `Cc1ccc(S(=O)(=O)N(C)C[C@H]2Oc3c(NC(=O)c4ccc(-c5nccs5)cc4)cccc3C(=O)N([C@H](C)CO)C[C@H]2C)cc1`, the activity score (inhibition) was 69.5% (active).
In the case of `C[C@@H]1CN([C@H](C)CO)C(=O)Cc2cc(NC(=O)Nc3cccc4ccccc34)ccc2O[C@@H]1CN(C)Cc1ccc(C(F)(F)F)cc1` it was 67.4% (active).
For `C[C@@H]1CN([C@H](C)CO)C(=O)c2cccc(NC(=O)NC3CCCCC3)c2O[C@H]1CN(C)Cc1ccc(C(F)(F)F)cc1`, the activity score (inhibition) was 85.3% (active).
Consider `C[C@H](CO)N1C[C@H](C)[C@@H](CN(C)S(=O)(=O)c2ccc(F)cc2)Oc2c(NC(=O)Nc3ccccc3)cccc2C1=O`, for which the activity score (inhibition) was 14.1%.
On to `COc1ccc(NC(=O)Nc2cccc3c2O[C@@H](CN(C)Cc2ccncc2)[C@H](C)CN([C@H](C)CO)C3=O)cc1`, for which the activity score (inhibition) was -7.67%.
On to `C[C@H]1CN([C@@H](C)CO)C(=O)Cc2cc(NC(=O)Cc3cn(C)c4ccccc34)ccc2O[C@@H]1CN(C)Cc1ccccc1`, for which the activity score (inhibition) is 57.4% (active).
As for `COc1ccc(S(=O)(=O)N(C)C[C@H]2OCCCC[C@@H](C)Oc3ccc(NC(=O)c4ccncc4)cc3C(=O)N([C@H](C)CO)C[C@@H]2C)cc1`, the activity score (inhibition) was -7.48%.
With `CC(C)NC(=O)N(C)C[C@@H]1Oc2c(cccc2N(C)C)C(=O)N([C@H](C)CO)C[C@@H]1C`, the activity score (inhibition) is -30.9%.
`O=C(NO)c1cccc(C(=O)N/N=C/c2cccnc2Cl)c1`: the activity score (inhibition) was 1.22%.
The figure for `CC(C)NC(=O)Nc1ccc2c(c1)C(=O)N([C@H](C)CO)C[C@H](C)[C@H](CN(C)Cc1ccc(C(=O)O)cc1)OCCCC[C@@H](C)O2` is -25.6%; for `C[C@@H]1CN([C@@H](C)CO)C(=O)c2cccc(NC(=O)Nc3ccc(F)cc3)c2O[C@@H]1CN(C)C(=O)Nc1ccccc1` it is -2.37%.
Consider `COc1ccc(NC(=O)Nc2ccc3c(c2)CC(=O)N([C@@H](C)CO)C[C@H](C)[C@H](CN(C)C(=O)Nc2ccc4c(c2)OCO4)O3)cc1`, for which the activity score (inhibition) was -16.4%.
In the case of `C[C@H](CO)N1C[C@H](C)[C@@H](CN(C)Cc2ccccc2C(F)(F)F)OCc2cn(nn2)CCCC1=O` it was -23.6%.
`C[C@@H]1CN([C@@H](C)CO)C(=O)c2cccc(NC(=O)C3CCOCC3)c2O[C@H]1CN(C)C(=O)NC1CCCCC1`: the activity score (inhibition) was 2.53%.
In the case of `C[C@H]1CN([C@@H](C)CO)C(=O)c2cccc(NC(=O)Nc3ccc(C(F)(F)F)cc3)c2O[C@H]1CN(C)S(=O)(=O)c1ccccc1`, the activity score (inhibition) was 11.5%.
Take `C[C@H](CO)N1C[C@H](C)[C@H](CN(C)Cc2ccc(Oc3ccccc3)cc2)Oc2c(NC(=O)CCCCCC(=O)Nc3ccccc3N)cccc2C1=O`: the activity score (inhibition) was 65.5% (active).
Regarding `C[C@@H]1CN([C@@H](C)CO)C(=O)Cc2cc(NC(=O)Nc3cccc4ccccc34)ccc2O[C@@H]1CN(C)CC1CCCCC1`, the activity score (inhibition) was 59.9% (active).
The figure for `C[C@@H]1CN([C@H](C)CO)C(=O)c2cc(NC(=O)Nc3ccc(C(F)(F)F)cc3)ccc2O[C@H]1CN(C)C(=O)Nc1ccccc1` is 4.44%; for `COc1ccc(NC(=O)Nc2ccc3c(c2)CC(=O)N([C@@H](C)CO)C[C@H](C)[C@@H](CN(C)CC2CCCCC2)O3)cc1` it is -4.28%; for `C[C@@H]1CN([C@@H](C)CO)C(=O)c2cc(NC(=O)c3ccncc3)ccc2O[C@H]1CN(C)Cc1ccc(C(=O)O)cc1` it is -2.84%.
On to `C[C@@H]1CN([C@H](C)CO)C(=O)c2cccc(NC(=O)Nc3ccc(F)cc3)c2O[C@@H]1CN(C)C(=O)Nc1ccc(C(F)(F)F)cc1`, for which the activity score (inhibition) is -4.83%.
The figure for `COc1ccc(CN(C)C[C@H]2Oc3c(NC(=O)Nc4ccccc4)cccc3C(=O)N([C@@H](C)CO)C[C@@H]2C)cc1` is 6.85%; for `CC(C)NC(=O)N(C)C[C@@H]1OCCCC[C@@H](C)Oc2ccc(NC(=O)Nc3ccccc3)cc2C(=O)N([C@H](C)CO)C[C@@H]1C` it is -24.2%.
As to `COc1ccc(S(=O)(=O)N(C)C[C@H]2Oc3ccc(NS(=O)(=O)c4ccc(F)cc4)cc3C(=O)N([C@H](C)CO)C[C@H]2C)cc1`, the activity score (inhibition) was 6.09%.
`C[C@H](CO)N1C[C@H](C)[C@@H](CN(C)S(C)(=O)=O)Oc2c(NC(=O)c3ccc(-c4nccs4)cc3)cccc2C1=O`: the activity score (inhibition) is -3.29%.
As for `CC(C)NC(=O)Nc1cccc2c1O[C@@H](CN(C)S(=O)(=O)c1ccc(F)cc1)[C@@H](C)CN([C@H](C)CO)C2=O`, the activity score (inhibition) was -25.4%.
Turning to `C[C@@H]1CN([C@H](C)CO)C(=O)c2cc(NC(=O)Cc3cn(C)c4ccccc34)ccc2O[C@H]1CN(C)S(C)(=O)=O`, the activity score (inhibition) is -9.14%.
Regarding `CCCC(O)C#Cc1cnc2c(c1)C(=O)N([C@H](C)CO)C[C@H](C)[C@H](CN(C)Cc1ccc(F)cc1)O2` (some centres not stated), the activity score (inhibition) was 18.5%.
On to `COc1ccc(NC(=O)Nc2ccc3c(c2)CC(=O)N([C@H](C)CO)C[C@H](C)[C@H](CN(C)S(=O)(=O)c2ccccc2)O3)cc1`, for which the activity score (inhibition) is -4.14%.
On to `Cc1noc(C)c1S(=O)(=O)N(C)C[C@H]1Oc2ccc(NC(=O)Nc3cccc4ccccc34)cc2CC(=O)N([C@@H](C)CO)C[C@H]1C`, for which the activity score (inhibition) is 23.8%.
The figure for `C[C@@H]1CN([C@H](C)CO)C(=O)Cc2cc(NC(=O)Nc3ccc(F)cc3)ccc2O[C@@H]1CN(C)Cc1ccc2c(c1)OCO2` is 1.98%; for `Cc1ccc(S(=O)(=O)N(C)C[C@@H]2Oc3ccc(NS(=O)(=O)c4c(C)noc4C)cc3CC(=O)N([C@H](C)CO)C[C@H]2C)cc1` it is 4.67%; for `Cc1ccc(S(=O)(=O)Nc2ccc3c(c2)C(=O)N([C@@H](C)CO)C[C@@H](C)[C@@H](CN(C)Cc2ccc(C(=O)Nc4ccccc4N)cc2)O3)cc1` it is 23.3%.
Turning to `O=C(O)c1cccc(/C=N/NC(=O)c2cccc(C(=O)NO)c2)c1`, the activity score (inhibition) is -15.8%.
The figure for `Cc1noc(C)c1NC(=O)Nc1ccc2c(c1)CC(=O)N([C@@H](C)CO)C[C@@H](C)[C@@H](CN(C)Cc1ccc(Cl)c(Cl)c1)O2` is 0.719%.
As for `C[C@H]1CN([C@@H](C)CO)C(=O)Cc2cc(NC(=O)Nc3ccc4c(c3)OCO4)ccc2O[C@H]1CN(C)Cc1ccc(C(=O)Nc2ccccc2N)cc1`, the activity score (inhibition) is 62.8% (active).
`COc1ccc(CN(C)C[C@@H]2Oc3ccc(NC(=O)Nc4ccc(OC)cc4)cc3CC(=O)N([C@H](C)CO)C[C@H]2C)cc1`: the activity score (inhibition) was 12%.
For `C[C@H]1CN([C@@H](C)CO)C(=O)Cc2cc(NC(=O)Cc3ccccc3)ccc2O[C@@H]1CN(C)Cc1ccc(Cl)c(Cl)c1`, the activity score (inhibition) is 41.9%.
In the case of `COc1ccc(NC(=O)Nc2ccc3c(c2)C(=O)N([C@@H](C)CO)C[C@H](C)[C@@H](CN(C)S(=O)(=O)c2ccc(Cl)cc2)O3)cc1` it was 16.5%; in that of `Cc1noc(C)c1NC(=O)Nc1ccc2c(c1)C(=O)N([C@@H](C)CO)C[C@H](C)[C@H](CN(C)CC1CCCCC1)O2`, 7.21%; in that of `C[C@H](CO)N1C[C@H](C)[C@H](CN(C)C(=O)Nc2ccc(F)cc2)Oc2ccc(NC(=O)Cc3cn(C)c4ccccc34)cc2CC1=O`, -2.27%.
Regarding `COc1ccc(CN(C)C[C@H]2Oc3c(NC(=O)c4ccncc4)cccc3C(=O)N([C@H](C)CO)C[C@@H]2C)cc1`, the activity score (inhibition) is 80.9% (active).
For `C[C@@H]1CN([C@H](C)CO)C(=O)c2cccc(NC(=O)c3ccc(-c4nccs4)cc3)c2O[C@@H]1CN(C)C(=O)Nc1ccc(C(F)(F)F)cc1`, the activity score (inhibition) was 38.2%.

(Values after PubChem BioAssay AID651903 (Broad Institute, 2012).)
